Experimental findings from ChEMBL document CHEMBL1961873, “Compounds: GSK PKIS; Assays: Nanosyn kinase panel” (2012) are described below.

Experiment [1] concerns the target Mast/stem cell growth factor receptor Kit (Homo sapiens) (UniProt P10721). The settings on record: at 1 µM.
Experiment [2] deals with Mast/stem cell growth factor receptor Kit (Homo sapiens), P10721 [D816V]. The following applies: at 0.1 µM.
Experiment [3] shares this test system. The settings on record: at 1 µM.
Experiment [4] has as its system Mast/stem cell growth factor receptor Kit (Homo sapiens), P10721 [T670I]. The settings on record: at 0.1 µM.
Experiment [5] shares this test system. The following applies: at 1 µM.
The subject of experiment [6] is Mast/stem cell growth factor receptor Kit (Homo sapiens), P10721 [V560G]. The settings on record: at 0.1 µM.
For experiment [7] the test system is unchanged. The following applies: at 1 µM.
Experiment [8] concerns the target Tyrosine-protein kinase Lck (Homo sapiens) (UniProt P06239). The following applies: at 0.1 µM.
Experiment [9] has the same target. The settings on record: at 1 µM.
The target of experiment [10] is Leukocyte tyrosine kinase receptor (Homo sapiens) (UniProt P29376). The settings on record: at 0.1 µM.
Chain of Leukocyte tyrosine kinase receptor (Homo sapiens) (P29376 whole entry): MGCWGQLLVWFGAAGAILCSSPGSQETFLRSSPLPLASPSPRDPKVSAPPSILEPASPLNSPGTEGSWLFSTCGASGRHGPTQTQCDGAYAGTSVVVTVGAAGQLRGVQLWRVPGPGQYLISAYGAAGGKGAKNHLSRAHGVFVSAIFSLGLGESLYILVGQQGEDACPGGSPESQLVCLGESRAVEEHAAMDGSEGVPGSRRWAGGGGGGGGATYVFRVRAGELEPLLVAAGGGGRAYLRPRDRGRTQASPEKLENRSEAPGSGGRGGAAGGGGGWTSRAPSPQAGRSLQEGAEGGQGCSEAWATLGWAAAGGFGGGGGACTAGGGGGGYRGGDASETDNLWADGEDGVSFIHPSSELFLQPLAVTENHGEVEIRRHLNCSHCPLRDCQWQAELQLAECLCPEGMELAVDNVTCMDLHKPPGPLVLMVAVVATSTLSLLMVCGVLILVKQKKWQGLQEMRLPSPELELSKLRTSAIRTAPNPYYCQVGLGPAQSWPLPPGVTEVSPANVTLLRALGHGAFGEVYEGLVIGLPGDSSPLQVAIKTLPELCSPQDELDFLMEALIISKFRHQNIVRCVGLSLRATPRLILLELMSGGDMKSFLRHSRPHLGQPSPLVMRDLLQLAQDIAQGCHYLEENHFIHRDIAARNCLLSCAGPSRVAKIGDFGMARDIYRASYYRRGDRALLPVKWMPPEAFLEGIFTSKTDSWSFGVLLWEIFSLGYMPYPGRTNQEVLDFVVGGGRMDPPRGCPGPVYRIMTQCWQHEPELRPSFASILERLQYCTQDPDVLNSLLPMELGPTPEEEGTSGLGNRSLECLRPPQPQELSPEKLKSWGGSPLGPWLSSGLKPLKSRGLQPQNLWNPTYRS
Experiment [11] has the same target. The following applies: at 1 µM.
Experiment [12] addresses Tyrosine-protein kinase Lyn (Homo sapiens) (UniProt P07948). The settings on record: at 0.1 µM.
For experiment [13] the target is unchanged. The settings on record: at 1 µM.
Experiment [14] shares this target. The following applies: at 0.1 µM. This is another data set of the same source.
The target is the same in experiment [15]. The following applies: at 1 µM. The source holds these as a separate data set.
Experiment [16] concerns the target T1, Tyrosine-protein kinase Mer (Homo sapiens) (UniProt Q12866).
T1 sequence (whole entry): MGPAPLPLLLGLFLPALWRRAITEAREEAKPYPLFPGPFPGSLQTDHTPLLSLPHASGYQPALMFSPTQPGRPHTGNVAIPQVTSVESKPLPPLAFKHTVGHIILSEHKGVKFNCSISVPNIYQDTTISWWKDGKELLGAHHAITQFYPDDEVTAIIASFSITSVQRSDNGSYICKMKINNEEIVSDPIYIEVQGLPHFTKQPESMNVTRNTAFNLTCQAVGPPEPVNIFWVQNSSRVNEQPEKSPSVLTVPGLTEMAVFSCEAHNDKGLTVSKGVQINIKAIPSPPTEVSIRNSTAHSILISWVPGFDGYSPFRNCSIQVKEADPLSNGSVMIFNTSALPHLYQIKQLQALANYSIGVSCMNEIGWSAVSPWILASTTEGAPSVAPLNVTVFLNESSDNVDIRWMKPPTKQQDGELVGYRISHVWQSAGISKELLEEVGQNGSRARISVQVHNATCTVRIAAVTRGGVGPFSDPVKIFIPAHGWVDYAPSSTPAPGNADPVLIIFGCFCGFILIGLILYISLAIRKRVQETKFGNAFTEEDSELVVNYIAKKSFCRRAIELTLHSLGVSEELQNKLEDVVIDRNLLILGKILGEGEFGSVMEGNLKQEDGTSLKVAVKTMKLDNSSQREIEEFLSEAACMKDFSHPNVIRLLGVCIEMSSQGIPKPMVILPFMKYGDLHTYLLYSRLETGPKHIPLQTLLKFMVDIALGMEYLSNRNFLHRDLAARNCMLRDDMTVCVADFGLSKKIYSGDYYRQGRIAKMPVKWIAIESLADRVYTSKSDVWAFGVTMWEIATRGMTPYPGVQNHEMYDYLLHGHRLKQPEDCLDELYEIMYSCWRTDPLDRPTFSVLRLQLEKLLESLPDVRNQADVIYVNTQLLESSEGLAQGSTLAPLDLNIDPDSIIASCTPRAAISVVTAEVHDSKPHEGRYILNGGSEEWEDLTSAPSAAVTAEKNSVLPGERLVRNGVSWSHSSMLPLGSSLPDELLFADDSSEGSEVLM
The following applies: at 0.1 µM.

Experiment [17] concerns the target T1, Tyrosine-protein kinase Mer (Homo sapiens). The settings on record: at 1 µM.
Experiment [18] concerns the target Hepatocyte growth factor receptor (Homo sapiens) (UniProt P08581). The settings on record: at 0.1 µM.
For experiment [19] the target is unchanged. The following applies: at 1 µM.
For experiment [20], the target named is T2, Muscle, skeletal receptor tyrosine-protein kinase (Homo sapiens) (UniProt O15146).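 Also: values are mean inhibition of MuSK from the GSK PKIS kinase screening panel.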
T2 sequence (whole entry): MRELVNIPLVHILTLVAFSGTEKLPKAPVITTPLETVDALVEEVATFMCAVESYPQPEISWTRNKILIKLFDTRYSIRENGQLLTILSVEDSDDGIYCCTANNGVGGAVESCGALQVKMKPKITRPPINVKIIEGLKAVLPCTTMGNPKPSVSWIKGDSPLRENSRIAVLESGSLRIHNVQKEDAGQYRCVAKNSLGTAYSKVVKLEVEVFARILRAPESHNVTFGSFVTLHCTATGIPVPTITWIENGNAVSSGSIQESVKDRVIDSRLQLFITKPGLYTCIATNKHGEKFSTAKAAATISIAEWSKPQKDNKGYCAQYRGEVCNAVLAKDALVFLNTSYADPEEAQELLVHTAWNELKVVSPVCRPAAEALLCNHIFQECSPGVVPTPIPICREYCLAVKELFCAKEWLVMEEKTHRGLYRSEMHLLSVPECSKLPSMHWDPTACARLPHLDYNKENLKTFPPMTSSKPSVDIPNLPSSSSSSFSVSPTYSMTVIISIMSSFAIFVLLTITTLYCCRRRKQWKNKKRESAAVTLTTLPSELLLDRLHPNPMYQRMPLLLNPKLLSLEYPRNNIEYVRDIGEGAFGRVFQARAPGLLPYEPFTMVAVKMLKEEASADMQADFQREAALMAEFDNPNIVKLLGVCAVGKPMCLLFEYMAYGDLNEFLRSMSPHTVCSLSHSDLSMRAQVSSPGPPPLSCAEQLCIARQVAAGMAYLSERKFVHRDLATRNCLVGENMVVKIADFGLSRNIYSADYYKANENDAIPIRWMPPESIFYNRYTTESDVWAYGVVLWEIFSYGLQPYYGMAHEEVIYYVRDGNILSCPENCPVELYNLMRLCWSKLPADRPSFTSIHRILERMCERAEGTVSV
The following applies: at 0.1 µM.

Chain of Mast/stem cell growth factor receptor Kit (Homo sapiens), P10721 [D816V] (P10721 whole entry D816V): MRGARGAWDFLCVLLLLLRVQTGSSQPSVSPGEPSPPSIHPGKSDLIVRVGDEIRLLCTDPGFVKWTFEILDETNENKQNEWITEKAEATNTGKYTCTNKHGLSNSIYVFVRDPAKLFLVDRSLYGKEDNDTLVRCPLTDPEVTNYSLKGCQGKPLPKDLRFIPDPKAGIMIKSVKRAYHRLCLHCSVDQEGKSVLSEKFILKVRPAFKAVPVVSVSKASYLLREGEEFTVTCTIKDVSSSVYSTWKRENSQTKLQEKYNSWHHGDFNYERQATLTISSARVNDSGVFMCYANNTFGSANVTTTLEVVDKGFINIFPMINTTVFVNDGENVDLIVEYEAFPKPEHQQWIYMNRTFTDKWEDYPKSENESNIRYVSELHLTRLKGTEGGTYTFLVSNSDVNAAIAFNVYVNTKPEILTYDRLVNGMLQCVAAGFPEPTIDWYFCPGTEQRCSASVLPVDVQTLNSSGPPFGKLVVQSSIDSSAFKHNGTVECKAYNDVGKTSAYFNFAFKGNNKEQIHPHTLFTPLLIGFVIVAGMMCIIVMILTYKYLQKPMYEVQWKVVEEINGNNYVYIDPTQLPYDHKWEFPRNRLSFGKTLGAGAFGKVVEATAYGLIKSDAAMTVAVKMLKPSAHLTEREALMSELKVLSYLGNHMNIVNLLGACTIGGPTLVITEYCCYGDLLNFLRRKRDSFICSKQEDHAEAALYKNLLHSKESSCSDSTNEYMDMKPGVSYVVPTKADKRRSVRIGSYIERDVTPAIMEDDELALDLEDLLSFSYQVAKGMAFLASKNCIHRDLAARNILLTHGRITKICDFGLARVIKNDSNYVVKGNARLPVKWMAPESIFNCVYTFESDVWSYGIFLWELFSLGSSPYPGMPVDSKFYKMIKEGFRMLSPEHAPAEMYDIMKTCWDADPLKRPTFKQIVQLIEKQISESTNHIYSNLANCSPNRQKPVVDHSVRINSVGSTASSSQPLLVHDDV
Chain of Mast/stem cell growth factor receptor Kit (Homo sapiens), P10721 [V560G] (P10721 whole entry V560G): as the sequence (P10721 whole entry D816V) above, with V560G, V816D counted along it
Chain of Mast/stem cell growth factor receptor Kit (Homo sapiens) (P10721 whole entry): as the sequence (P10721 whole entry D816V) above, with V816D counted along it
Chain of Mast/stem cell growth factor receptor Kit (Homo sapiens), P10721 [T670I] (P10721 whole entry T670I): as the sequence (P10721 whole entry D816V) above, with T670I, V816D counted along it
Chain of Tyrosine-protein kinase Lck (Homo sapiens) (P06239 2-509 limits assumed): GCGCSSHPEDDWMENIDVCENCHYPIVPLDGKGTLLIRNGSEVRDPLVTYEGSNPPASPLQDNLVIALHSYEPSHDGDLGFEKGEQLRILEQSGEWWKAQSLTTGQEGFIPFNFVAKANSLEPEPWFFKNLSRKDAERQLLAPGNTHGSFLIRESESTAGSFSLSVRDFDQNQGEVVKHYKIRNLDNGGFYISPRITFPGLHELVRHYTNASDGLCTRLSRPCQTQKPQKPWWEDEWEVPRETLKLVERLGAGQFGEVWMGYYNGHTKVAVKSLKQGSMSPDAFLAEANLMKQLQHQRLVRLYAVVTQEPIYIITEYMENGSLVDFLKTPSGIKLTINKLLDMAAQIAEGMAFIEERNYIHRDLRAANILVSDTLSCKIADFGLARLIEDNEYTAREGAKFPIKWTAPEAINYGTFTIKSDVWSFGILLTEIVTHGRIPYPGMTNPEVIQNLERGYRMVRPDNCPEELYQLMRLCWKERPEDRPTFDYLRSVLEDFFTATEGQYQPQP
Chain of Hepatocyte growth factor receptor (Homo sapiens) (P08581 whole entry): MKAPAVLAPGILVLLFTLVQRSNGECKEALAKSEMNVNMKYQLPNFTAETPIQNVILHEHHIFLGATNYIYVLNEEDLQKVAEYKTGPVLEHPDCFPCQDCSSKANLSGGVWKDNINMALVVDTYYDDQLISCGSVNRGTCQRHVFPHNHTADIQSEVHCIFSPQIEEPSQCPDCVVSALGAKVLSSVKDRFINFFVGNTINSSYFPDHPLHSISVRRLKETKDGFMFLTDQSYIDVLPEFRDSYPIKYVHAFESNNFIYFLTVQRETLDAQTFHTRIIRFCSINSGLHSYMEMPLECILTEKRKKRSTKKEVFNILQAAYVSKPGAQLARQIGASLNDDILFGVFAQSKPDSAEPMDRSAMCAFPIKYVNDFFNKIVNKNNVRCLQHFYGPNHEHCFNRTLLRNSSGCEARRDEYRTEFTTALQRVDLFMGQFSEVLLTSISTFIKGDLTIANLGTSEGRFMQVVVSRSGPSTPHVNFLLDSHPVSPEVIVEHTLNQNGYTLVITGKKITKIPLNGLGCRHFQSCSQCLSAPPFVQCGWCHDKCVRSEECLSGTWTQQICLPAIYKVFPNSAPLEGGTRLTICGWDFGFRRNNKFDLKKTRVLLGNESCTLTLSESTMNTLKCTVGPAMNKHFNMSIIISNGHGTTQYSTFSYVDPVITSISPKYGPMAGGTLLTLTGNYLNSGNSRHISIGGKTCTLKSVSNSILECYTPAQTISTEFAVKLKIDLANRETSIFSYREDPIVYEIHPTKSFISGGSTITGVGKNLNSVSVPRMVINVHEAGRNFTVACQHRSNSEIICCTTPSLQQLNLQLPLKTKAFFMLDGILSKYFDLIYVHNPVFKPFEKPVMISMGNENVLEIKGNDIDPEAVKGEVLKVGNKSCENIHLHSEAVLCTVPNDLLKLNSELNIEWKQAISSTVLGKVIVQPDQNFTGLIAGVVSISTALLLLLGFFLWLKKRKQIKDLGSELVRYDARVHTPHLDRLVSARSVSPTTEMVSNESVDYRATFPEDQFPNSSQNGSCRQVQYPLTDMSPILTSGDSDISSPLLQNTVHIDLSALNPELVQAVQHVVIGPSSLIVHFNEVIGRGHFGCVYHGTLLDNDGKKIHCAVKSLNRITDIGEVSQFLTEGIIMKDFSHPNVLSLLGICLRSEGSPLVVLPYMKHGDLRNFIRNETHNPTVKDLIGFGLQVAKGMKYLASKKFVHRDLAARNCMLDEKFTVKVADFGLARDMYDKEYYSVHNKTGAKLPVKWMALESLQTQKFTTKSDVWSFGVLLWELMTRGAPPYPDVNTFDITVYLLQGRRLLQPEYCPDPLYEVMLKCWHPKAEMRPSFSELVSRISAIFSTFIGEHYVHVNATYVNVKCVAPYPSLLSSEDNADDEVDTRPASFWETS
Chain of Tyrosine-protein kinase Lyn (Homo sapiens) (P07948 2-512 limits assumed): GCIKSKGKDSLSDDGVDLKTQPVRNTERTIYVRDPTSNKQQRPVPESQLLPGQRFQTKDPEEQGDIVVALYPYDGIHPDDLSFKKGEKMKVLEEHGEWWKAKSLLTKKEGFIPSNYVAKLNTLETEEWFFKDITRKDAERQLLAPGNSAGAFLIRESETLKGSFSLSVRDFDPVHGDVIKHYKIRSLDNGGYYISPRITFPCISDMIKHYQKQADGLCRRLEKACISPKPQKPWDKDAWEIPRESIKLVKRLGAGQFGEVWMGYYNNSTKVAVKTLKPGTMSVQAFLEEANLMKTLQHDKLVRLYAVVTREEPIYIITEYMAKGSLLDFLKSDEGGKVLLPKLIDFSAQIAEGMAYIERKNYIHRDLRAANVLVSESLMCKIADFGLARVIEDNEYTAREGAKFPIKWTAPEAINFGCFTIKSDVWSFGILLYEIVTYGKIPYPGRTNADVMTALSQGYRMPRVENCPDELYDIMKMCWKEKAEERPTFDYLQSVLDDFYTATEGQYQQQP

In the case of `COc1cc2c(cc1Nc1nc(Nc3cccc(F)c3C(N)=O)c3cc[nH]c3n1)N(C(=O)CN1CCN(C(C)C)CC1)CC2`, the inhibition (usually the drop in the measured response relative to a control, in per cent) was 1.51% in experiment [1]; -0.69% in experiment [2]; 0.07% in [3]; -0.28% in experiment [4]; -0.5% in experiment [5]; -3.41% in experiment [6]. For the same compound, the inhibition is -2.31% in experiment [7]; 2.47% in experiment [8]; 0.75% in experiment [9]; 27.6% in [10]; 80.7% in experiment [11]; 0.63% in experiment [12]. For the same compound, the inhibition is -0.57% in experiment [13]; -1.56% in experiment [14]; -0.54% in experiment [15]; 1.98% in experiment [16]; 3.27% in experiment [17]; 5.94% in experiment [18]. Also, the inhibition in experiment [19] was 1.99%; in experiment [20] it was 1.22%.
With `COc1ccc(-c2nn3ncccc3c2-c2ccnc(Nc3ccc(F)c(F)c3)n2)cc1`, the inhibition in [1] is 28.2%; in experiment [2] it was 6.57%; in [3], 5.39%; in [4], 3.81%; in experiment [5] it was 11.5%; in experiment [6] it was -0.18%. Moreover, the inhibition worked out at 4.13% in experiment [7]; 7.63% in experiment [8]; 39.1% in experiment [9]; 4.19% in [10]; 5.06% in [11]; 6.17% in [12]. Also, the inhibition in [13] is 21.3%; in [14], 3.08%; in experiment [15] it was 17.7%; in experiment [16], 1.6%; in experiment [17], 7.43%; in experiment [18] it was 1.87%. In addition, the inhibition in experiment [19] stood at 8.73%; in experiment [20], 3.13%.
Regarding `CCS(=O)(=O)c1ccc(OC)c(Nc2ncc(-c3cccc(F)c3)o2)c1`, the inhibition worked out at 97% in experiment [1]; 4.96% in [2]; 9.62% in experiment [3]; 19.7% in experiment [4]; 81.3% in [5]; 0.05% in experiment [6]. Besides, the inhibition in [7] was found to be 34.1%; in experiment [8] it was 20.4%; in experiment [9], 64.1%; in [10], 7.85%; in [11] it was 6.89%; in [12] it was 32.5%. Also, the inhibition in [13] was 78.7%; in experiment [14], 26.3%; in experiment [15], 75.4%; in [16], 2.9%; in experiment [17], 9.7%; in [18], 6.73%. The inhibition in [19] came out at 5.27%; in experiment [20], 3.58%.
Turning to `CNC(=O)c1sc(-n2cnc3cc(OC)c(OC)cc32)cc1OCc1ccccc1C(F)(F)F`, the inhibition in experiment [1] is 6.11%; in [2], 2.29%; in [3], 6.55%; in experiment [4] it was 1.67%; in experiment [5], 1.95%; in [6] it was -0.58%. The inhibition in experiment [7] is 0.44%; in experiment [8], 3.6%; in experiment [9], 11.9%; in experiment [10], 2.32%; in [11] it was 3.95%; in [12], 3.05%. The inhibition in experiment [13] is 8.91%; in experiment [14], 4.12%; in experiment [15] it was 7.2%; in [16] it was 0.56%; in experiment [17] it was 2.64%; in experiment [18], 1.53%. For the same compound, the inhibition came to 3.89% in [19] and 2.71% in experiment [20].
As for `O=C(O[C@H]1CN[C@H](C#Cc2cc3ncnc(Nc4ccc(OCc5cccc(F)c5)c(Cl)c4)c3s2)C1)N1CCOCC1`, the inhibition was 6.15% in experiment [1]; 7.97% in [2]; 7.17% in experiment [3]; 4.04% in [4]; 5.91% in experiment [5]; -2.49% in experiment [6]. Besides, the inhibition in experiment [7] was -1.75%; in experiment [8] it was 1.76%; in [9], 1.88%; in [10] it was 4.09%; in [11], 5.96%; in [12] it was 5.44%. For the same compound, the inhibition in [13] turned out to be 6.48%; in [14] it was 2.24%; in experiment [15], 4.85%; in experiment [16], 2.6%; in [17], 5.1%; in experiment [18], 4.9%. Also, the results for the inhibition in [19] and in experiment [20] were 7.49% and 1.77%, respectively.
Regarding `CCN1CCC(C(=O)Nc2n[nH]c3nnc(-c4cccc(F)c4F)cc23)CC1`, the inhibition in experiment [1] is 2.87%; in experiment [2], -0.19%; in experiment [3], -1.53%; in [4], 3.1%; in experiment [5], -0.26%; in experiment [6], 0.02%. Also, the inhibition in [7] is 3.46%; in experiment [8], -0.07%; in [9], 2.23%; in experiment [10], -0.09%; in experiment [11] it was -0.29%; in [12], 0.08%. The inhibition was -1.05% in [13]; 1.1% in experiment [14]; 0.66% in experiment [15]; 0.64% in experiment [16]; 2.84% in [17]; 4.13% in experiment [18]. Moreover, the figures for the inhibition in experiment [19] and in experiment [20] were 2.58% and 1.86%, respectively.
